High-throughput results from PubChem.
MITF TRPM1 inh: MITF TRPM1 promoter inhibition in SK-MEL-5 cells | SK-MEL-5 TRPM1 promoter luciferase, 24 h | inhibition, % at 12.5 µM | actives 0.83% (n = 330,000);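 active = mean inhibition across replicates of 60% or more, whatever share of single replicates reaches that level; inconclusive = some that reach 60%, reason not given; inactive = mean inhibition across replicates below 60%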
ABHD5-PLIN5 inh: inhibitors of human ABHD5-perilipin-5 interaction; Q00G26+Q8WTS1; Split G. princeps luciferase complementation, luminescence, 4 h; inhibition, % at 4 µM; actives 0.78% (n = 360,000); AID 602281;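 active = inhibition above the mean inhibition across every tested compound plus 3 SD, cut at about 22% in these data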;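 note: 0% = DMSO only wells and the 100% control is not disclosed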
PAX8 inh HTS: lowers PAX8-driven luciferase in RMG-I cells | RMG-I TPO-luciferase reporter, SteadyGlo, 24 h | AID 652154 | actives 1.2% (n = 360,000) | inhibition, % at 12.6 µM;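 active = mean replicate inhibition at least 60% with every replicate also reaching 60%; inconclusive = only one of the two criteria is met; inactive = mean below 60% and not all replicates reaching 60%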;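 note: luciferase light reporting Pax8 driven TPO promoter activity; plate controls were median of neutral control wells for no effect and mitoxantrone controls for full effect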
EWS-Fli block: EWS/Fli transcriptional activity inhibition; AID 651661; A673 NR0B1-luciferase reporter, viability-normalised; actives 0.67% (n = 350,000); inhibition, % at 12.6 µM;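 active = mean inhibition of at least 50% after viability correction, with every replicate also passing that limit; inconclusive = mean reaches 50% but only one of two replicates passes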;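 note: firefly luciferase signal divided by Alamar Blue viability fluorescence both relative to DMSO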
Shn3 3UTR inh: reduces Shn3 3'UTR luciferase signal in osteoblasts | Clone20 osteoblast Shn3 3'UTR firefly luciferase, 24 h | inhibition, % at 12.5 µM | actives 0.52% (n = 360,000);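 active = mean inhibition of at least 75% with every replicate also reaching 75%; inconclusive = mean inhibition at least 75% but some replicate below; inactive = mean inhibition below 75%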;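 note: 0% = median of neutral control wells and 100% = pilot-screen positive control compound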
Peg3 prom inh-1: reduces Peg3 promoter-driven luciferase expression in HeLa | HeLa PEG-Prom luciferase reporter, luminescence, overnight | inhibition, % at 20 µM | actives 1.7% (n = 360,000);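 active = inhibition of at least 50% at 20 µM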
Peg3 prom inh-2: Peg3 promoter inhibition confirmation. HeLa PEG-Prom luciferase reporter, luminescence, overnight. shares compounds with Peg3 prom inh-1. inhibition, % at 20 µM. actives 84% (n = 1,300). AID 602417;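 active = at 20 µM dose, 40% or more inhibition averaged across four replicates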
Starred values were filed as active, the others as inactive; ? = inconclusive; . = no result shown; ! = not active in a repeat. Most compounds without a hit are left out; they make up all but 3% or so of the library.

SMILES | MITF TRPM1 inh | ABHD5-PLIN5 inh | PAX8 inh HTS | EWS-Fli block | Shn3 3UTR inh | Peg3 prom inh-1 | Peg3 prom inh-2
C=C1CC2(OC1=O)c1ccccc1CCc1ccccc12 | 107.8* | 59.6* | 71.3* | 52.2* | 100.5* | 97.4* | 97.1*
O=[N+]([O-])c1cc(-c2csc(NCCc3nc4cc(C(F)(F)F)ccc4n3CCCO)n2)ccc1Cl | -23.6 | 3.6 | 11.2 | 1.0 | 17.1 | 54.0* | 20.4
C=C1CC(COc2ccc3c(C)c(Cl)c(=O)oc3c2)(c2ccccc2)OC1=O (stereo not given) | 100.8* | 62.2* | 100.2* | ? | 96.2* | 98.1* | 97.5*
Cc1ccc(-n2c(-c3ccc(Cl)cc3)c[n+]3c2CCC3)cc1 | 51.7 | 8.3 | 43.7 | 1.2 | 65.8 | 8.4 | .
CC(C)CN1CCC(C(=O)NC(c2ccc(F)cc2)c2ccc3ccccc3n2)CC1 (stereo not given) | . | 1.0 | 13.4 | 4.1 | 7.1 | -15.7 | .
O=C(Nc1ccccc1)c1nc[nH]c1C(=O)NCCCCNC(=O)c1[nH]cnc1C(=O)Nc1ccccc1 | 6.4 | 5.5 | 44.1 | 21.3 | 11.5 | 59.8* | 55.8*
COc1cc(SC)ccc1C(=O)Nc1ncc(C)s1 | 65.5* | 5.6 | 84.5* | 81.1* | 41.0 | 77.2* | 60.8*
C[C@@H]1CCCCO[C@H](CN(C)Cc2ccc(C(F)(F)F)cc2)[C@@H](C)CN([C@H](C)CO)C(=O)c2cc(NS(=O)(=O)c3ccc(F)cc3)ccc2O1 | . | . | -3.0 | -9.5 | . | . | .
CCCNC(=O)c1cn(CC)c2cc(N3CCN(C(=O)c4ccco4)CC3)c(F)cc2c1=O | -0.5 | 1.7 | 36.6 | 10.0 | -1.2 | 18.8 | .
CCOc1ccc(C2C(C(=O)Nc3ccccc3)=C(C)N=c3s/c(=C/c4cccc(OCC(=O)O)c4)c(=O)n32)cc1 (stereo not given) | 3.2 | 18.9 | -18.1 | -29.2 | 11.6 | -11.1 | .
CNCCC(Oc1ccc(C(F)(F)F)cc1)c1ccccc1 (stereo not given) | 0.1 | 7.1 | 2.5 | 4.0 | 8.7 | -1.5 | .
COc1ccc(-n2nc(C(=O)NCC(=O)Nc3cc(OC)c(OC)c(OC)c3)c3ccccc3c2=O)cc1OC | 11.5 | 5.4 | 27.2 | 3.7 | 13.0 | 54.7* | 44.2*
CS(=O)(=O)c1sc(C#N)c2c1C(=O)CC(c1ccccc1)C2 (stereo not given) | 87.2* | 56.6* | 131.1* | 42.2 | 45.9 | 98.2* | 96.6*
Cc1ccc2c(c1)[C@H]1[C@H](CO2)[C@H](c2ccccc2)[C@]2(C)C(=O)Nc3ccc(Cl)cc3C(=O)N12 | 15.6 | -9.7 | 13.4 | 8.4 | 38.7 | -3.6 | .
CO[C@H]1CN(C)C(=O)c2ccc(NC(=O)C3CCCCC3)cc2OC[C@H](C)N(C)C[C@H]1C | . | . | . | -0.4 | . | . | .
Cc1ccc(C(=O)N/C(=C\c2ccc(-c3cccc([N+](=O)[O-])c3)o2)C(=O)NCCCN(C)C)cc1 | 13.1 | 9.3 | -5.4 | 4.9 | 12.1 | 86.5* | 92.6*
O=C1[C@@H]2[C@H](C(=O)N1C[C@@H](COCc1ccccc1)Oc1cccc3c1S(=O)(=O)N(CCc1ccc(F)cc1)C[C@H](COCc1ccccc1)O3)[C@@H]1C=C[C@H]2C1 | . | . | 26.0 | 10.9 | . | . | .
COc1cccc(CN(C)C(=O)C(CCSC)NS(=O)(=O)c2ccc3c(c2)OCCO3)c1OC (stereo not given) | -6.2 | -4.2 | 70.1* | 0.5 | 21.0 | 55.9* | 62.2*
CCN(CC)S(=O)(=O)c1cc(NC(=O)CN2C(=O)NC(C)(c3ccccc3)C2=O)ccc1C (stereo not given) | 4.2 | -1.9 | 14.0 | 12.3 | 3.8 | 17.7 | .
CCn1c(SCC(=O)Nc2nc3ccc(OC)cc3s2)nc2c1c(=O)n(C)c(=O)n2C | -3.2 | -4.2 | . | . | 72.5 | 61.5* | 34.7
O=C(C[n+]1ccc(-c2cc(C(=O)Nc3cccc(C(F)(F)F)c3)c3ccccc3n2)cc1)c1cccc([N+](=O)[O-])c1 | -1.1 | 6.5 | 10.3 | 26.4 | 8.9 | 88.8* | 61.6*
CO[C@@H]1CN(C)C(=O)c2cc(NC(=O)Nc3cccc(Cl)c3)ccc2OC[C@@H](C)N(C)C[C@H]1C | . | . | . | -4.3 | . | . | .
O=C(Cc1ccc([N+](=O)[O-])cc1)N/N=C/c1ccc([N+](=O)[O-])o1 | . | -0.6 | 30.5 | 5.9 | 1.1 | 4.3 | .
O=C(Nc1ccc([N+](=O)[O-])cc1)C(=O)Nc1cccc(C(=O)O)c1 | . | 3.1 | 101.4* | 90.8* | 85.8* | 64.2* | 68.4*
O=[N+]([O-])c1ccc(-c2nc(Nc3cccc(O)c3)c3ccccc3n2)cc1 | -4.8 | 0.1 | -6.5 | 11.2 | 26.2 | 80.7* | 90.7*
SMILES | MITF TRPM1 inh | ABHD5-PLIN5 inh | PAX8 inh HTS | EWS-Fli block | Shn3 3UTR inh | Peg3 prom inh-1 | Peg3 prom inh-2
C[C@@H]1CCCCO[C@@H](CN(C)Cc2ccc(C(F)(F)F)cc2)[C@@H](C)CN([C@H](C)CO)C(=O)c2cc(NS(=O)(=O)c3cccs3)ccc2O1 | . | . | 38.0 | -1.8 | . | . | .
COc1ccccc1CN1[C@H](CO)[C@@H]2c3ccccc3N(C(=O)c3ccc(F)cc3)C[C@@H]21 | . | . | 8.7 | 11.2 | . | . | .
Brc1ccc(N/N=C(/N=Nc2nn[nH]n2)c2ccccc2)cc1 | 67.0* | 1.5 | 54.8 | -14.4 | 69.9 | 70.4* | 63.8*
COc1cc2c(oc(=O)c3cc(C)cc(OC)c32)c2c(C3OC(C)C(O)C(C)(O)C3O)ccc(O)c12 (stereo not given) | 65.1* | -1.5 | . | 37.1 | 8.6 | 100.5* | 99.0*
CN[C@H]1C[C@H]2c3[nH]c4ccc(-c5ccc(OC)cc5)cc4c3CCN2C(=O)[C@H]1[C@H](C)O | . | 9.9 | 28.5 | 19.6 | 8.6 | 101.2* | 98.3*
O=C(Nc1cccc(Cl)c1)Nc1cnccn1 | -20.5 | -6.4 | -25.9 | . | 11.8 | -45.1 | .
Cc1noc(C)c1NC(=O)Nc1cccc2c1O[C@@H](CN(C)C(=O)Nc1ccc(F)cc1)[C@H](C)CN([C@H](C)CO)C2=O | . | . | . | -6.0 | . | . | .
CCOc1cc(C2c3c(oc4cc(C)c(Cl)cc4c3=O)C(=O)N2Cc2ccco2)ccc1O (stereo not given) | 19.7 | 2.4 | . | . | 21.7 | 67.0* | 17.4
Cc1cccc(-n2ncc3c(N(C)C4CCCCC4)ncnc32)c1 | 79.5* | -2.1 | 46.7 | 72.5* | 75.6 | 75.2* | 81.9*
Brc1ccc(N=Nc2ccc3ccccc3n2)cc1 | 54.9 | -0.8 | 78.5* | 77.4* | 81.6 | 72.6* | 67.9*
